Compounds with a hit are over-represented: about 1.8% of the library has one in this group of screens.
EWS-Fli block = EWS/Fli-driven NR0B1 reporter inhibitors, primary screen, A673 cells, NR0B1 luciferase, luminescence, MLPCN library; viability-normalised; inhibition, % at 12.6 µM; 0.67% of 350,000 active;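 active means mean inhibition of at least 50% after viability correction, with every replicate also passing that limit; inconclusive means mean reaches 50% but only one of two replicates passes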;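 further: firefly luciferase signal divided by Alamar Blue viability fluorescence both relative to DMSO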
GSIS activator = GLuc luminescence reporter in INS-1E cells, primary screen for activators of glucose-dependent secretion of insulin. INS-1E GLuc reporter insulin secretion, 2-3 h. activation, % at 16.6 µM. 0.61% of 370,000 active;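 active means lowest replicate activation of at least 40%, so every replicate reaches that level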;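 further: 0% = median of neutral control wells and 100% = median of IBMX positive control wells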
RAD52 inh = RAD52 DNA annealing inhibitors, primary screen, biochemical, FRET, single point, set 2; DNA repair protein RAD52 homolog (Homo sapiens), P43351; recombinant RAD52 DNA annealing, FRET fluorescence; inhibition, % at 18.7 µM; 0.46% of 360,000 active; AID 651710, 2012;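 active means every replicate showing at least 50% inhibition; inconclusive means mean inhibition at least 50% but not in every replicate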
Target sequence (P43351 whole entry, looked up): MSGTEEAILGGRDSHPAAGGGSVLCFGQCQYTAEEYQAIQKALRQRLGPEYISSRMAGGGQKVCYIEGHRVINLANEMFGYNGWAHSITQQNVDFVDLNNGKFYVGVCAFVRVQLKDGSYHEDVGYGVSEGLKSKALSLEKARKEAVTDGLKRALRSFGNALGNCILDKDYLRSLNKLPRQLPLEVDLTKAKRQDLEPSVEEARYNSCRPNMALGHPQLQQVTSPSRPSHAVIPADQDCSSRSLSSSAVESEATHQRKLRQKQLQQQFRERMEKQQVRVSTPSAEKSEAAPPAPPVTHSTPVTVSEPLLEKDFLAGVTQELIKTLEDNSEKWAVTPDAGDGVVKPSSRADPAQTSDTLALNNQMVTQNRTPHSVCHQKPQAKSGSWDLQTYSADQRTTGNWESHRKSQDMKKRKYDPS
CFTR F508del cor = F508del CFTR correction, initial screen, CFBE line, single point | CFBE cells, YFP halide quenching; stimulated with forskolin plus potentiator P3; % fluorescence drop versus neutral controls | activity (quench increase), % at 7.58 µM | 0.36% of 350,000 active | AID 720511, 2013;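 active means mean added fluorescence quench of at least 8% versus neutral control, with both replicates also reaching 8%; inconclusive means only one of the mean or replicate conditions met; inactive means mean below 8% and not both replicates reaching 8%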;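 further: cells transiently co-express mutant CFTR-F508del with the halide-sensitive YFP; corrector assay measuring rescue of mutant channel to the surface after 24 h compound exposure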
RAD54 inh = inhibitors of human RAD54 branch migration, primary screen, biochemical, fluorescence, single point | 0.14% of 360,000 active | RAD54 Holliday junction branch migration, FAM/BHQ fluorescence | inhibition, % at 10.4 µM;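 active means mean normalized replicate activity at least 40 and at least half of replicates scoring 40 or more; inconclusive means only one of the two criteria met; inactive means mean below 40 and under half of replicates reaching 40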;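 further: 0% = median of neutral control wells and 100% = median of positive control wells; inhibitors cause a drop in the FAM fluorescence signal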
LGR2 inh = inhibitors of bursicon-induced LGR2 CRE-luciferase signal, primary screen, cell-based, HEK293, CRE-luciferase reporter, bursicon stimulation; Drosophila bursicon receptor LGR2 (rickets); bursicon-stimulated, 4 h; AID 720647, 2013; inhibition, % at 9.99 µM; 0.35% of 380,000 active;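 active means drop in luminescence signal, shown as inhibition above about 50% in the replicate tests, limit read from the data, passing the limit was not always enough; inconclusive means probably only some replicates passing the limit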;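 further: agonist challenge used bursicon conditioned medium at about half maximal strength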
The depositor's hits bear a star; u = inconclusive; x = not tested or not shown.

SMILES	EWS-Fli block	GSIS activator	RAD52 inh	CFTR F508del cor	RAD54 inh	LGR2 inh
C=CCNc1nc(-c2sc(NC(C)=O)nc2C)cs1	x	x	x	x	-1.5	x
CC1=CC(=C(C#N)c2nc3ccccc3s2)C=C(C)N1Cc1ccco1	-53.3	10.2	-113.2	-1.4	-0.3	-11.8
Cc1cc(C(=O)N2CC=C(c3ccccc3)CC2)c2ccccc2n1	72.0*	4.1	-19.6	9.9*	x	-16.3
CCOC(=O)C1=CC[C@H]2c3c(c4ccccc4n3C)C(=O)C1N2S(=O)(=O)c1ccc(C)cc1	3.9	-1.8	-2.7	-1.1	-2.8	9.9
Cc1cnc(C(=O)OC(C)C(=O)Nc2ccc(Oc3ccccc3)cc2)cn1 (centres undefined)	-9.5	-50.0	-7.9	-6.3	2.9	-10.7
COc1ccc(NC(=O)N2C[C@@H]3[C@H](c4ccccc42)[C@H](CO)N3C(=O)C2CCCCC2)cc1	-9.7	-4.0	-7.1	-1.3	4.8	0.7
OCCNc1ncnc2c1sc1nc(N3CCOCC3)c3c(c12)CCC3	3.1	2.3	34.4	3.5	-11.6	-15.0
COc1ccc2c(c1)CC[C@@H]1[C@@H]2CC[C@]2(C)[C@@H](C(=O)O)C[C@@H]12	-0.2	23.1	-21.1	0.8	2.0	8.6
NC(=O)COC(=O)c1cccnc1Nc1ccccc1F	-0.6	35.8	-9.2	0.3	-8.1	-3.2
COc1ccc(NC(=O)Nc2ccc3c(c2)C(=O)N([C@H](C)CO)C[C@@H](C)[C@H](CN(C)Cc2ccccc2)OCCCC[C@@H](C)O3)cc1	5.3	-21.9	68.7*	-2.7	7.5	-5.3
O=c1c2cc([N+](=O)[O-])ccc2sn1-c1ccccc1	-29.1	-2.4	-6.2	-2.2	-9.9	-3.4
Cn1cc(CN2CCN(c3ccc(Cl)cn3)CC2)c(-c2ccccc2F)n1	-1.1	-15.9	-14.9	1.4	7.2	2.5
COCC(=O)N[C@@H]1CC[C@@H](CC(=O)NCc2ccccc2OC)O[C@@H]1CO	-2.8	13.9	5.7	-0.8	0.2	78.9*
Cc1nnc(N2C(=O)c3cccc4c([N+](=O)[O-])ccc(c34)C2=O)s1	68.2*	-4.6	-41.6	u	3.0	-11.9
Cc1cccc(CC(=O)Nc2cccnc2)c1	4.3	9.3	-9.5	8.4*	6.4	-1.4
COc1ccc(NC(=O)Nc2ccc3c(c2)C(=O)N([C@@H](C)CO)C[C@H](C)[C@@H](CN(C)Cc2ccccc2)OCCCC[C@@H](C)O3)cc1	5.1	-24.7	55.7*	-1.1	0.8	26.1
O=c1c2ccccc2nc(-c2ccco2)n1/N=C/c1ccccc1O	x	69.4*	x	x	-8.2	-21.4
CCn1c(SCC(=O)OC)nc2sc3c(c2c1=O)CC(C)(C)OC3	-2.2	74.3*	-2.5	1.4	-4.9	-6.1
COc1ccc(Nc2nc(-c3cccs3)cs2)c(OC)c1	x	x	x	x	-1.5	x
COc1ccc(/C=N/NS(=O)(=O)c2ccccc2)cc1OC	1.0	71.4*	-0.9	-0.1	-4.5	-2.9
CCOc1ccc(C(=O)Nc2ccc(-c3nc4ccccc4[nH]3)cc2)cc1[N+](=O)[O-]	x	101.5*	x	x	x	-2.9
COc1ccc(CN(C)C[C@H]2OCCCC[C@H](C)Oc3ccc(NC(=O)Nc4ccccc4)cc3C(=O)N([C@H](C)CO)C[C@H]2C)cc1	64.8*	-30.6	x	0.3	2.4	4.6
COc1cc(NC(=O)COC(=O)/C=C/c2ccc(Cl)cc2Cl)cc(OC)c1	x	-0.1	x	x	0.4	-14.1
Cc1nc(-c2cccc(NS(C)(=O)=O)c2)cs1	1.9	25.1	-6.7	-0.1	-4.0	3.9
CN(CC(=O)NCCc1ccc(S(N)(=O)=O)cc1)CC(=O)Nc1ccc(Cl)c(C(F)(F)F)c1	7.8	-39.6	-6.8	12.8*	1.7	-17.0
SMILES	EWS-Fli block	GSIS activator	RAD52 inh	CFTR F508del cor	RAD54 inh	LGR2 inh
COc1ccc(-c2ccc(NC(=O)c3ccco3)cc2)nn1	63.7*	13.5	-28.9	-2.6	-4.7	66.4*
C[C@H]1CCCCO[C@@H](CN(C)C(=O)Nc2ccc3c(c2)OCO3)[C@@H](C)CN([C@@H](C)CO)C(=O)c2cc(NC(=O)C3CCCCC3)ccc2O1	3.7	2.4	-41.3	1.5	7.6	43.7
C=C(C)C1Cc2c(C)nn(-c3cccc4cccnc34)c2C1 (centres undefined)	6.2	50.8*	-14.5	1.0	1.9	12.4
COc1cc(NCc2ccccc2)c2ncn(C(C)C)c2c1	-10.1	x	-20.2	1.0	-1.1	-0.6
COc1ccc(CN(C)C[C@H]2OCCCC[C@@H](C)Oc3ccc(NS(=O)(=O)c4ccc(Cl)cc4)cc3C(=O)N([C@@H](C)CO)C[C@H]2C)cc1	5.4	-11.4	54.7*	5.4	-6.7	24.2
O=C(C[C@H]1C[C@H]2c3cc(NC(=O)c4cccnc4)ccc3O[C@H]2[C@H](CO)O1)NCCc1ccccc1	1.0	-2.4	14.3	-1.2	-2.0	8.3
CCCCNc1cc(C(=O)O)cc(S(N)(=O)=O)c1Oc1ccccc1	-0.5	x	6.1	8.6*	4.6	6.0
N#CCNC(=O)c1nn2c(C(F)(F)F)cc(-c3ccccc3)nc2c1Br	4.8	x	-8.9	1.9	-7.3	-8.3
Cc1c(C(=O)Nc2ccc(S(=O)(=O)N(C)C3CCN(C)CC3)cc2)oc2ccccc12	14.9	17.8	30.2	3.8	5.5	-4.3
COc1ccc(-c2ccc(C3[C@H]4CNC[C@@H]3N4S(=O)(=O)c3cccc(C)c3)cc2)cc1 (some centres undefined)	-2.4	1.7	43.0	2.5	x	3.8
CCCCCN(C(=O)CCC(=O)OCC(=O)c1ccc(CCC)cc1)c1c(N)n(CCCC)c(=O)[nH]c1=O	-2.8	-15.1	-8.8	0.7	-1.8	13.0
Cc1ccc(-c2csc3ncn(CC(=O)NCC(c4ccco4)N4CCCC4)c(=O)c23)cc1 (centres undefined)	4.6	x	-8.0	0.7	8.6	2.1
O=C(NCc1ccco1)C1Cc2c(-c3cccc(F)c3)ccnc2O1 (centres undefined)	54.2*	-3.0	-8.4	5.4	-4.3	-22.4
Cc1cccc(S(=O)(=O)N2C[C@@H]3N[C@H](C2)C3c2ccc(-c3ccccc3C)cc2)c1 (some centres undefined)	-19.4	34.9	x	-5.8	x	2.6
Cc1cc(C)c(-n2c(SCC(=O)N3CCOCC3)n[nH]c2=O)c(C)c1	9.2	-3.8	-10.6	3.1	6.5	-6.4
Oc1ccc(CN2CCN(Cc3ccccc3)CC2)c2cccnc12	x	x	x	x	-9.4	x
COc1ccc(CN(C)C[C@@H]2OCCCC[C@H](C)Oc3ccc(NC(=O)Nc4ccccc4)cc3C(=O)N([C@H](C)CO)C[C@H]2C)cc1	-10.1	-32.2	x	-1.4	10.6	4.5
CCN(CC)c1ccc(C(=C2C=CC(=[N+](CC)CC)C=C2)c2ccccc2)cc1	39.6	13.7	36.4	-9.5	x	105.0*
COc1ccc(-c2cnc(N)nc2-c2ccc(OC)cc2)cc1	-1.4	52.0*	-6.0	1.9	3.0	-2.8
COc1cc(NC(=O)c2cccs2)ccc1NC(=O)c1cc2ccccc2o1	-2.1	4.8	-14.3	4.3	x	24.0
COc1ccc2c(c1)CC[C@@H]1[C@@H]2CC[C@]2(C)[C@@H](C(C)=O)C[C@@H]12	-18.6	x	-5.6	0.4	-4.6	-30.5
